This is an account of results in ChEMBL document CHEMBL1157539, “Thousands of chemical starting points for antimalarial lead identification” (Nature, 2010).

Where “and” joins values, the source holds several entries; their conditions need not be identical. Identical values can stand only once.

Common to all, as to assay type: functional
The subject of test [1] is Plasmodium falciparum. The test can be described thus: GSK_TCMDC: Inhibition of Plasmodium falciparum 3D7 in whole red blood cells, using parasite LDH activity as an index of growth. Test compounds present at 2uM.
Test [2] has as its system Plasmodium falciparum. The experiment in a line: GSK_TCMDC: Inhibition of Plasmodium falciparum Dd2 in whole red blood cells, using parasite LDH activity as an index of growth. Test compounds present at 2uM.
The test system of test [3] is HepG2. The test can be described thus: GSK_TCMDC: Percent inhibition of human HepG2 cell line. Test compounds present at 10uM.

One may read the Inhibition as the percentage by which the read-out fell short of the control. Read a high Inhibition as a response far below the control. `Br.CC(Cc1ccc(SC(C)(C)C)cc1)NCC(O)c1cccc(Cl)c1` (centres undefined): the Inhibition in test [1] is 99%; in test [2] it was 99%; in test [3], 14%.

On to `C=C[C@H]1CN2CC[C@H]1C[C@H]2[C@H](O)c1cc(-c2ccc(Cl)cc2)nc2ccc(OC)cc12.Cl`, for which the figures for the Inhibition in test [1], in test [2] and in test [3] were 99%, 98% and 38%, respectively.

`CCCCNC(c1ccc(Cl)cc1)C(O)c1ccc(Cl)cc1.Cl` (centres undefined): the Inhibition is 99% in test [1], 98% in test [2] and 13% in test [3].

Turning to `CCC(C)CN1CCC(N(C)c2cc(NC(=O)c3ccc(F)cc3)ccn2)CC1.O=C(O)C(F)(F)F` (centres undefined), the Inhibition is on record as 93% in test [1], 32% in test [2] and 4% in test [3].

Consider `Cc1nc(C)c(-c2ccc(Oc3ccc(OC(F)(F)F)cc3)cc2)c(OC(=O)N(CCNC(C)C)C(C)C)c1Br.Cl`, for which the values for the Inhibition in test [1], in test [2] and in test [3] were 98%, 97% and 35%, respectively.

For `O=[N+]([O-])c1ccc(Oc2c(Cl)cc(S(=O)(=O)N3CCC(CN4CCC(c5c[nH]c6ccccc56)CC4)CC3)cc2Cl)c(Cl)c1`, the Inhibition in test [1] was determined as 100%; in test [2], 83%; in test [3] it was 43%.

As for `CC[C@H]1CN2CC[C@H]1C[C@H]2[C@H](O)c1cc(-c2ccc(OC(F)(F)F)cc2)nc2ccc(OC)cc12.Cl`, the Inhibition was found to be 98% in test [1], 99% in test [2] and 24% in test [3].

Regarding `CC[C@H]1CN2CC[C@H]1C[C@H]2[C@H](O)c1cc(-c2ccc(Cl)c(Cl)c2)nc2ccc(OC)cc12.Cl`, the Inhibition in test [1] was found to be 98%; in test [2], 99%; in test [3], 17%.

Consider `COc1ccc(CN2CCN(CCOC(c3ccc(F)cc3)c3ccc(F)cc3)CC2)c(O)c1`, for which the values for the Inhibition in test [1], in test [2] and in test [3] were 97%, 97% and 6%, respectively.

As to `COc1coc(C(=O)NC2CCN(CC3(c4ccc(Cl)cc4)CCC3)CC2)c1OC`, the Inhibition in test [1] is recorded as 96%; in test [2], 96%; in test [3], 2%.

Regarding `Cl.N#Cc1c(F)cc(N2CCC(NCC[C@H](N)Cc3ccc(F)c(F)c3)CC2)cc1F`, the Inhibition in test [1] is listed as 100%; in test [2] it was 26%; in test [3], 70%.

On to `COc1ccc(-c2ccccc2)cc1NC(=S)NC1CCC(CN2CCC(c3c[nH]c4ccccc34)CC2)CC1` (centres undefined), for which the Inhibition in test [1] was 100%; in test [2], 98% and 95%; in test [3] it was 27% and 51%.

`Cc1ccc(CC(C)NCC(O)c2cccc([N+](=O)[O-])c2)cc1` (centres undefined): the Inhibition in test [1] is on record as 97%; in test [2] it was 85%; in test [3], 0%.

With `Cc1csc(NC2=NCCN2)n1.Cl`, the results for the Inhibition in test [1], in test [2] and in test [3] were 99%, 1% and 10%, respectively.

Turning to `COc1cc(C=CC(=O)NC2CCC(CN3CCC(c4c[nH]c5ccccc45)CC3)CC2)cc(OC)c1` (centres undefined), the values for the Inhibition in test [1], in test [2] and in test [3] were 100%, 90% and 38%, respectively.

For the molecule `O=C(/C=C/c1ccc(O)cc1)NC1CCC(CN2CCC(c3c[nH]c4ccccc34)CC2)CC1` (centres undefined), the Inhibition in test [1] is 99%; in test [2], 51%; in test [3] it was 21%.

For the molecule `COC(=O)/C=C/c1ccc(CC(C)NCC(O)c2cccc(Cl)c2)cc1` (centres undefined), the figures for the Inhibition in test [1], in test [2] and in test [3] were 99%, 73% and 2%, respectively.

Regarding `O=C(/C=C/c1ccc(F)c(C(F)(F)F)c1)N1CCC(CN2CCC(c3c[nH]c4ccccc34)CC2)CC1`, the Inhibition stood at 98% in test [1], 1% in test [2] and 23% in test [3].

As to `CC(C)CNCc1cccc(-c2ccc(CN(C(=O)NC3CCCCC3)C3CCN(Cc4ccccc4)CC3)cc2)c1.O=C(O)C(F)(F)F`, the figures for the Inhibition in test [1], in test [2] and in test [3] were 97%, 51% and 27%, respectively.

For `CCCCCCC(C)c1cc(O)c2c(c1)OC(C)(C)c1ccncc1-2.Cl` (centres undefined), the Inhibition in test [1] came out at 100%; in test [2], 61%; in test [3], 0%.

As for `Cl.N=c1c2c(n(Cc3ccc(Cl)cc3Cl)c3c1CCC3)CCCC2`, the Inhibition in test [1] is on record as 94%; in test [2] it was 73%; in test [3] it was 0%.

With `CN(C)c1cccc(CN2CC=C(c3c[nH]c4ccc(Cl)cc34)CC2)c1`, the figures for the Inhibition in test [1], in test [2] and in test [3] were 93%, 87% and 40%, respectively.

In the case of `O=C(/C=C/c1ccc(Cl)c(Cl)c1)N1CCC(CN2CCC(c3c[nH]c4ccc(NS(=O)(=O)c5cccs5)cc34)CC2)CC1`, the Inhibition is 100% in test [1], 100% in test [2] and 17% in test [3].

Take `Oc1ccc2[nH]cc(C3=CCN(CCc4ccccc4)CC3)c2c1`: the values for the Inhibition in test [1], in test [2] and in test [3] were 96%, 60% and 11%, respectively.

Regarding `C[C@@H]1C[C@@H]([C@H](O)CC2CC(=O)NC(=O)C2)C(=O)[C@@H](C)C1` [CYCLOHEXIMIDE], the Inhibition in test [1] is recorded as 96%; in test [2] it was 87%; in test [3], 46%.

With `CC(Cc1ccc(OCCCCOc2ccccc2)cc1)NCCC1CCCN1C` (centres undefined), the Inhibition in test [1] is listed as 99%; in test [2] it was 98%; in test [3] it was 100%.

Consider `C=C[C@H]1CN2CC[C@H]1C[C@H]2[C@H](O)c1cc(/C=C/c2ccc(F)cc2)nc2ccc(OC)cc12.Cl`, for which the Inhibition in test [1] is given as 99%; in test [2] it was 99%; in test [3], 25%.

As for `O=C(Nc1ccccc1C(F)(F)F)NC1CCC(CN2CCC(c3c[nH]c4ccccc34)CC2)CC1` (centres undefined), the Inhibition in test [1] was 96% and 86%; in test [3], 46% and 34%.

For `COc1ccc2nc(-c3ccc(F)cc3)cc([C@@H](O)[C@@H]3C[C@@H]4CCN3CC4C=NO)c2c1` (some centres undefined), the Inhibition was found to be 100% in test [1], 94% in test [2] and 14% in test [3].

On to `Cc1ccc(CC(C)NC[C@H](O)c2cccc(Cl)c2)cc1.Cl` (some centres undefined), for which the Inhibition in test [1] is listed as 96%; in test [2], 47%; in test [3], 15%.

`O=C(C=Cc1cccc(Cl)c1Cl)NC1CCC(CN2CCC(c3c[nH]c4ccccc34)CC2)CC1` (centres undefined): the Inhibition in test [1] is 83% and 100%; in test [3], 40% and 33%.

As to `C[C@H](Cc1ccc(OCCCCCCOc2ccccc2)cc1)NC[C@@H](O)c1cc(Br)no1.Cl`, the Inhibition in test [1] is on record as 94%; in test [2] it was 70%; in test [3] it was 21%.

With `COc1cccc(CC(C)NCC(O)c2cccc(Cl)c2)c1.Cl` (centres undefined), the Inhibition came out at 85% in test [1], 76% in test [2] and 7% in test [3].

Consider `O=C(Cc1cc(=O)oc2cc(O)ccc12)N1CCC(CN2CCC(c3c[nH]c4ccccc34)CC2)CC1`, for which the Inhibition in test [1] was 94%; in test [2], 0%; in test [3], 1%.

Consider `CN(C)c1cccc(NC(=O)NC2N=C(c3ccccc3)c3ccccc3N(CC(=O)N(C)c3ccccc3)C2=O)c1` (centres undefined), for which the Inhibition in test [1] was found to be 99%; in test [2], 80%; in test [3] it was 1%.

In the case of `COc1ccc2[nH]cc(C3=CCN(Cc4ccccc4)CC3)c2c1`, the Inhibition worked out at 90% in test [1], 84% in test [2] and 51% in test [3].

Regarding `CN1CCC(O)(c2ccc(Br)cc2)C(C(O)c2ccc(Br)cc2)C1.CS(=O)(=O)O` (centres undefined), the values for the Inhibition in test [1], in test [2] and in test [3] were 98%, 99% and 28%, respectively.

On to `CCCCCCCc1cc(O)c2c3c(c(=O)oc2c1)CN(C)CC3`, for which the values for the Inhibition in test [1], in test [2] and in test [3] were 97%, 100% and 0%, respectively.

In the case of `C=CC12CCN(CC1)C(C(O)c1ccnc3ccc(OC)cc13)C2` (centres undefined), the Inhibition in test [2] was 72%; in test [3] it was 0%.

On to `Oc1ccc(CN2CCN(CCOC(c3ccccc3)c3ccccc3)CC2)cc1Cl`, for which the Inhibition in test [1] stood at 98%; in test [2] it was 77%; in test [3], 7%.

On to `Brc1cnc(NC2=NCCN2)c(Br)c1.Cl`, for which the Inhibition in test [1] was 99%; in test [2], 0%; in test [3] it was 0%.

For `Cc1[nH]c2cc(F)ccc2c1C1=CCN(CCCCC2(C)C(=O)Nc3ccccc32)CC1` (centres undefined), the values for the Inhibition in test [1], in test [2] and in test [3] were 93%, 90% and 13%, respectively.

As for `Cc1[nH]c2ccccc2c1C1=CCN(CC2CC2C(=O)c2ccccc2)CC1` (centres undefined), the Inhibition in test [1] is given as 95%; in test [2] it was 88%; in test [3], 18%.

With `O=C(CCc1ccc(Cl)cc1Cl)NC1CCC(CN2CCC(c3c[nH]c4ccccc34)CC2)CC1` (centres undefined), the Inhibition was 100% and 97% in test [1]; 44% and 33% in test [3].

Consider `OC(CNC12CC3CC(CC(C3)C1)C2)c1cccc(C(F)(F)F)c1` (centres undefined), for which the Inhibition in test [1] amounted to 97%; in test [2], 98%; in test [3], 16%.

Consider `CC(C)CNCc1cccc(-c2ccccc2CN(C(=O)Nc2ccccc2)C2CCN(Cc3ccccc3)CC2)c1.O=C(O)C(F)(F)F`, for which the Inhibition in test [1] was determined as 100%; in test [2], 68%; in test [3], 36%.

Take `CC(Cc1ccc(Sc2ccccc2)cc1)NCC(O)c1cccc(C(F)(F)F)c1` (centres undefined): the Inhibition in test [1] was 99%; in test [2] it was 53%; in test [3], 0%.

Consider `O=C1Nc2cccc3c2C1(CCCCN1CC=C(c2c[nH]c4ncccc24)CC1)CCC3` (centres undefined), for which the results for the Inhibition in test [1], in test [2] and in test [3] were 92%, 80% and 11%, respectively.

Regarding `FC(F)(F)c1ccc(NC(=S)NC2CCC(CN3CCC(c4c[nH]c5ccccc45)CC3)CC2)cc1` (centres undefined), the Inhibition in test [1] is 100%; in test [2], 100% and 99%; in test [3], 65% and 92%.

As to `Oc1ccc(CN2CCN(CCOC(c3ccccc3)c3ccc(Cl)cc3)CC2)cc1Cl` (centres undefined), the figures for the Inhibition in test [1], in test [2] and in test [3] were 98%, 97% and 11%, respectively.

In the case of `COC(=O)c1ccc(CC(C)NCC(O)c2ccc3ccc4ccccc4c3c2)cc1.O=C(O)/C=C/C(=O)O` (centres undefined), the figures for the Inhibition in test [1], in test [2] and in test [3] were 100%, 97% and 21%, respectively.

On to `COc1cccc(C(=O)C2CC2CN2CC=C(c3c(C)[nH]c4ccccc34)CC2)c1` (centres undefined), for which the Inhibition was found to be 92% in test [1], 87% in test [2] and 13% in test [3].

In the case of `CC[C@H]1CN2CC[C@H]1C[C@H]2[C@H](O)c1cc(N2CCCC(C(=O)N(CC)CC)C2)nc2ccc(OC)cc12` (some centres undefined), the figures for the Inhibition in test [1], in test [2] and in test [3] were 100%, 99% and 0%, respectively.

For `CC[C@H]1CN2CC[C@@H]1C[C@H]2[C@H](O)c1cc(-c2ccc(F)cc2)nc2ccc(O)cc12.Cl`, the values for the Inhibition in test [1], in test [2] and in test [3] were 99%, 99% and 25%, respectively.

Regarding `Cc1cc2ccc(CNCCc3ccccc3Br)cc2nc1N.Cl`, the Inhibition is 100% in test [1], 48% in test [2] and 0% in test [3].

On to `CO/C=C(/C(=O)OC)c1ccccc1Oc1cc(Oc2ccccc2C#N)ncn1` [AZOXYSTROBIN], for which the Inhibition in test [1] stood at 98%; in test [2] it was 98%; in test [3], 7%.
